Measured values taken from the supplement of paper PMC7695840.
Where a name gives a salt, the structure may show the parent alone.

Key:
[1] = tested on: Staphylococcus aureus MW2 delta-mecA (mecA-); test: normalized GFP fluorescence (growth of mecA- strain) (fraction of control range); higher = more growth of mecA- strain; details: compound concentration: 150 uM; cefoxitin: subinhibitory; fluorescent label: GFP
In short: (§1)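 Pre-induced S. aureus MW2 cells carrying the gene (DsRed) and deletion cells lacking it (GFP) were combined 1:1 in LB containing a subinhibitory antibiotic dose set each day, then dispensed at 5 µL/well onto 150 μM compound (1.5% DMSO) in 1536-well plates as a single replicate. After 20 h at 37 °C and 90% humidity without shaking, DsRed (540/590) and GFP (485/520) were read. Each channel was scaled per plate between the medians of the single-strain controls, and plates with high untreated ratios and rows with DsRed/GFP >10 were excluded.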

[2] = tested on: Staphylococcus aureus MW2 (mecA+); test: normalized DsRed fluorescence (growth of mecA+ strain) (fraction of control range); higher = more growth of mecA+ strain; details: compound concentration: 150 uM; cefoxitin: subinhibitory; fluorescent label: DsRed
In short: as §1

| SMILES | normalized GFP fluorescence [1] | normalized DsRed fluorescence [2] |
| --- | --- | --- |
| C=C1CC[C@H](O)C/C1=C/C=C1\CCC[C@]2(C)[C@@H]([C@H](C)CCCC(C)(C)O)CC[C@@H]12 [Calcifediol] | -0.0113 | 0.65 |
| CC(C)[C@H]1CC[C@H](C(=O)N[C@H](Cc2ccccc2)C(=O)O)CC1 | 3.92e-05 | 0.513 |
| CN(C/C=C/C#CC(C)(C)C)Cc1cccc2ccccc12 [Terbinafine hydrochloride (Lamisil)] | 0.111 | 0.483 |
| CN(C)CCN(Cc1cccs1)c1ccccn1 | 0.185 | 0.778 |
| COc1ccc2c(c1OC)C(=O)O[C@@H]2[C@H]1c2c(cc3c(c2OC)OCO3)CCN1C | 0.473 | 0.698 |
| CNC[C@H](O)c1ccc(O)c(O)c1 | 0.95 | 0.812 |
| Cc1nnc(C(=O)NC(C)(C)c2nc(C(=O)NCc3ccc(F)cc3)c(O)c(=O)n2C)o1 [Raltegravir (MK-0518)] | 0.051 | 0.507 |
| N[C@@H](Cc1cc(I)c(Oc2cc(I)c(O)c(I)c2)c(I)c1)C(=O)O | 0.297 | 0.575 |
| C1CCN2C[C@@H]3C[C@@H](CN4CCCC[C@@H]34)[C@H]2C1 | 0.334 | 0.556 |
| O=C(O)P(=O)(O)O | 0.285 | 0.7 |
| Nc1ncn([C@H]2C[C@H](O)[C@@H](CO)O2)c(=O)n1 [Decitabine] | 0.242 | 0.802 |
| COc1cc2nccc(Oc3ccc(NC(=O)Nc4cc(C)on4)c(Cl)c3)c2cc1OC [Tivozanib (AV-951)] | 0.445 | 1.09 |
| CCN(CC)C(=O)/C(C#N)=C/c1cc(O)c(O)c([N+](=O)[O-])c1 [Entacapone] | 0.111 | 1.35 |
| COc1cc(Nc2ncc(F)c(Nc3ccc4c(n3)N(COP(=O)(O)O)C(=O)C(C)(C)O4)n2)cc(OC)c1OC | 0.774 | 0.602 |
| CC(C)[N+]1(C)[C@@H]2CC[C@H]1C[C@@H](OC(=O)C(CO)c1ccccc1)C2 (stereo partly specified) | 0.206 | 0.856 |
| Clc1ccc2c(c1)CCc1cccnc1C2=C1CCNCC1 [Desloratadine] | 0.102 | 0.936 |
| CN(C/C=C/c1ccccc1)Cc1cccc2ccccc12 | 0.0944 | 1.02 |

| SMILES | normalized GFP fluorescence [1] | normalized DsRed fluorescence [2] |
| --- | --- | --- |
| CCCN1CCCC[C@H]1C(=O)Nc1c(C)cccc1C [Ropivacaine HCl] | 0.242 | 1.01 |
| CCCCCCc1ccc(O)cc1O | 0.0569 | 1.59 |
| c1ccc(CN(CC2=NCCN2)c2ccccc2)cc1 | 0.974 | 0.762 |
| CCC1(c2ccccc2)C(=O)NCNC1=O | 0.33 | 0.811 |
| NCc1ccc(S(N)(=O)=O)cc1 | 0.22 | 0.71 |
| O=c1n(CCCN2CCN(c3cccc(Cl)c3)CC2)nc2ccccn12 | 0.187 | 1.1 |
| O=S(=O)(O)NC1CCCCC1 | 0.457 | 0.493 |
| CC(C)(C)NC[C@H](O)COc1ccccc1C1CCCC1 | 0.435 | 0.586 |
| O=c1oc2cc(O)ccc2s1 [Tioxolone] | 0.428 | 0.731 |
| CCCC(CCC)C(=O)O [Valproic acid sodium salt (Sodium valproate)] | 0.506 | 0.638 |
| CN(C)CCCN1c2ccccc2Sc2ccc(C(F)(F)F)cc21 | -0.00501 | 1.49 |
| N#Cc1ccc(C(c2ccc(C#N)cc2)n2cncn2)cc1 | 0.628 | 0.758 |
| CC(=O)O[C@H]1C(=O)[C@@]2(C)[C@H]([C@H](OC(=O)c3ccccc3)[C@]3(O)C[C@H](OC(=O)[C@H](O)[C@@H](NC(=O)c4ccccc4)c4ccccc4)C(C)=C1C3(C)C)[C@]1(OC(C)=O)CO[C@@H]1C[C@@H]2O [Paclitaxel (Taxol)] | 0.188 | 0.669 |
| Cc1cccc(Nc2ccccc2C(=O)O)c1C [Mefenamic Acid] | 0.0909 | 0.169 |
| CNC(C)C1CCC(N)C(OC2C(N)CC(N)C(OC3OCC(C)(O)C(NC)C3O)C2O)O1 (stereo unspecified) | 0.397 | 0.522 |
| CC(C(=O)O)c1ccc(C(=O)c2cccs2)cc1 (stereo unspecified) | 0.344 | 0.423 |
